According to PubChem BioAssay:
The source made the active and inactive calls.

Key:
[1] = optical density shifts of acrAB sulA E. coli – strain DRC41, OD650, 48 h, E. coli filamentation inducer project, primary screen (AID 1152); settings: higher = more signal, called active from +8 up or from −8 down;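 further: E. coli MC1000 strain DRC41 lacking acrAB efflux pump and sulA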
[2] = probe aLefty1 binding on compound microarray – biochemical, small-molecule microarray, 635/667 nm fluorescence, primary screen (AID 1153); settings: higher = more signal;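 further: score merges spot fluorescence with signal-to-noise ratio from the scanned slide images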
[3] = plasmodial surface anion channel blockers, osmotic lysis – cell-based, P. falciparum Indochina, OD700, 1 h, primary screen (AID 1154); settings: P. falciparum Indochina infected RBC osmotic lysis, higher = more signal, called active from +8 up or from −8 down
[4] = plasmodial surface anion channel blockers, osmotic lysis – cell-based, P. falciparum Indochina, OD700, 2 h, primary screen (AID 1155);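 further: lysis reports solute entry through the parasite surface anion channel PSAC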; settings: P. falciparum Indochina infected erythrocytes, higher = more signal, called active from +8 up or from −8 down
[5] = changes in parasitized red cell lysis, either direction – P. falciparum Indochina, OD700, 3 h, PSAC antagonist project, primary screen (AID 1156); settings: P. falciparum-infected erythrocytes, osmotic lysis, higher = more signal, called active from +8 up or from −8 down
[6] = plasmodial surface anion channel blockers, osmotic lysis – cell-based, P. falciparum Indochina, OD700, 18 h, primary screen (AID 1157); settings: P. falciparum Indochina infected erythrocytes, osmotic lysis OD700, 18 h; higher = more signal, called active from +8 up or from −8 down
[7] = S6 kinase pathway phospho-S6 level changes – cell-based, A549, cytoblot, luminescence, serum-stimulated, primary screen (AID 1158); settings: 5 h, higher = more signal;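 further: serum-stimulated A549 lung adenocarcinoma cells; signal is phosphorylated S6 detected by cytoblot immunostaining with HRP secondary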
[8] = molecular target: NADPH oxidase 2 (Homo sapiens) (UniProt P04839); test: compounds shifting NOX2 Amplex Red fluorescence – cell-based, HEK293-NOX2, PMA-stimulated, NOX inhibitor project, primary screen (AID 1159); settings: 45 min, higher = more signal, called active from +8 up or from −8 down; further: test concentration not given here
[9] = molecular target: NADPH oxidase 4 (Homo sapiens) (UniProt Q9NPH5); test: compounds shifting NOX4 Amplex Red fluorescence – cell-based, HEK293-NOX4, tetracycline-induced, NOX inhibitor project, primary screen (AID 1160); settings: HEK293-NOX4, Amplex Red H2O2 fluorescence, 45 min; higher = more signal, called active from +8 up or from −8 down
[10] = molecular target: NADPH oxidase 5 (Homo sapiens) (UniProt Q96PH1); test: compounds shifting NOX5 Amplex Red fluorescence – cell-based, HEK293-NOX5, NOX inhibitor project, primary screen (AID 1161); settings: HEK293-NOX5, ionomycin, 45 min, higher = more signal
[11] = compound effects on lung adenocarcinoma cell viability – A549, calcein-AM fluorescence, 48 h, basal, profiling panel (AID 1162); settings: higher = more signal; further: test concentration not given here
[12] = compound effects on differentiated 3T3-L1 adipocyte viability – cell-based, 3T3-L1 adipocytes, calcein-AM fluorescence, 48 h, basal, profiling panel (AID 1163); settings: 3T3-L1 adipocytes viability, higher = more signal; further: test concentration not given here
[13] = compound effects on hepatocellular carcinoma cell viability – HepG2, calcein-AM fluorescence, 48 h, basal, profiling panel (AID 1164); settings: higher = more signal; further: test concentration not given here
[14] = compound effects on multiple myeloma cell viability – MM1S, calcein-AM fluorescence, 48 h, basal, profiling panel (AID 1165); settings: higher = more signal;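 further: viability of MM1S multiple myeloma cells under basal unstimulated conditions; test concentration not given here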
[15] = calcein-AM signal in unstimulated myeloma cells – cell-based, calcein-AM fluorescence, 48 h, PK04 Diversity Set, profiling panel (AID 1166); settings: RPMI8226 myeloma viability, higher = more signal;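 further: cells grown under basal conditions without added stimulus; test concentration not given here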
[16] = JC-1 mitochondrial signal, unstimulated HepG2 cells – cell-based, JC-1 fluorescence, 24 h, 100 nL compound, profiling panel (AID 1167); settings: HepG2 mitochondrial potential, higher = more signal; further: test concentration not given here
[17] = JC-1 mitochondrial signal, unstimulated adipocytes – cell-based, JC-1 fluorescence, 3T3-L1 adipocytes, 24 h, 100 nL compound, profiling panel (AID 1168); settings: JC-1 mitochondrial fluorescence, higher = more signal, called active from +8 up or from −8 down; further: test concentration not given here
[18] = JC-1 mitochondrial signal, unstimulated myeloma cells – cell-based, JC-1 fluorescence, RPMI8226, 24 h, 100 nL compound, profiling panel (AID 1169); settings: JC-1 mitochondrial potential fluorescence, higher = more signal; further: test concentration not given here
[19] = JC-1 mitochondrial signal, unstimulated MM1S myeloma – cell-based, JC-1 fluorescence, 24 h, 100 nL compound, profiling panel (AID 1170); settings: MM1S mitochondrial potential, higher = more signal; further: test concentration not given here
[20] = resazurin metabolic signal in A549 cells – cell-based, resazurin fluorescence, 24 h, PK04 Diversity Set, profiling panel (AID 1171); settings: A549 viability, higher = more signal, called active from +8 up or from −8 down; further: test concentration not given here

Chain of NADPH oxidase 4 (Homo sapiens) (Q9NPH5 whole entry, looked up): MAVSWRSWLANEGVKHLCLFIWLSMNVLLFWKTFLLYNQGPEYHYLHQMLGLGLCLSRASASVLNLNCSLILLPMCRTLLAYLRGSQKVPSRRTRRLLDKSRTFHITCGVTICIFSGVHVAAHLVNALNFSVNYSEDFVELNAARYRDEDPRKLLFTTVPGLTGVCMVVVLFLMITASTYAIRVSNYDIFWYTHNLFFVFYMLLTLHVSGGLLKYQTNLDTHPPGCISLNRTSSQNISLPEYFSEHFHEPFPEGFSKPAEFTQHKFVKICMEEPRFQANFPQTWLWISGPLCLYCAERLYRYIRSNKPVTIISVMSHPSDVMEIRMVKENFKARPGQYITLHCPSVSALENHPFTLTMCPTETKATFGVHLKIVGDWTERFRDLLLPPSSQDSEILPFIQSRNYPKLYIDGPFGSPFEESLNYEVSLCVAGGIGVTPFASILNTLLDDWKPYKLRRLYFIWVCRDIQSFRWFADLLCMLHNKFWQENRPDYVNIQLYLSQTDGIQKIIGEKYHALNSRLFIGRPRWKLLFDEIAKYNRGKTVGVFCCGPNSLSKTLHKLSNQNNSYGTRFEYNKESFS
Chain of NADPH oxidase 5 (Homo sapiens) (Q96PH1 whole entry, looked up): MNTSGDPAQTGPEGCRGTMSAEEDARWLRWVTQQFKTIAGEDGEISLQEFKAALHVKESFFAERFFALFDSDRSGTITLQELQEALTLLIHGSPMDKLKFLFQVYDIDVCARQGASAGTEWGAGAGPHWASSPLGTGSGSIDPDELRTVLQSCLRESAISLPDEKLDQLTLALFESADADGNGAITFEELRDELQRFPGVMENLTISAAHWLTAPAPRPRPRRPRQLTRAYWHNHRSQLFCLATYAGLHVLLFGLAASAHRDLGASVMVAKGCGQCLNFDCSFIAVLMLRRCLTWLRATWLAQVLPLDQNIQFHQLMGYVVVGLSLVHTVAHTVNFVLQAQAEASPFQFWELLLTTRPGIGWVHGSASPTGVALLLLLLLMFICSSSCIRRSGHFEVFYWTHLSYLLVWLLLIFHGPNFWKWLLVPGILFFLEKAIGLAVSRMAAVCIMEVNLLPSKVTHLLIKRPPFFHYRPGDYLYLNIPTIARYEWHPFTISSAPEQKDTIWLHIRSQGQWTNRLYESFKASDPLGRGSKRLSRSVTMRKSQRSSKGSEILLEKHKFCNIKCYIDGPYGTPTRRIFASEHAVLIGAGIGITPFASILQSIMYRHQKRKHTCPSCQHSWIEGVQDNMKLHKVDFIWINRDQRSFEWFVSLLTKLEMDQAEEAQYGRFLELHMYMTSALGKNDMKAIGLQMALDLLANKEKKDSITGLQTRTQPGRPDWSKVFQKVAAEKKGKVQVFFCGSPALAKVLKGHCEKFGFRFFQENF
Chain of NADPH oxidase 2 (Homo sapiens) (P04839 whole entry, looked up): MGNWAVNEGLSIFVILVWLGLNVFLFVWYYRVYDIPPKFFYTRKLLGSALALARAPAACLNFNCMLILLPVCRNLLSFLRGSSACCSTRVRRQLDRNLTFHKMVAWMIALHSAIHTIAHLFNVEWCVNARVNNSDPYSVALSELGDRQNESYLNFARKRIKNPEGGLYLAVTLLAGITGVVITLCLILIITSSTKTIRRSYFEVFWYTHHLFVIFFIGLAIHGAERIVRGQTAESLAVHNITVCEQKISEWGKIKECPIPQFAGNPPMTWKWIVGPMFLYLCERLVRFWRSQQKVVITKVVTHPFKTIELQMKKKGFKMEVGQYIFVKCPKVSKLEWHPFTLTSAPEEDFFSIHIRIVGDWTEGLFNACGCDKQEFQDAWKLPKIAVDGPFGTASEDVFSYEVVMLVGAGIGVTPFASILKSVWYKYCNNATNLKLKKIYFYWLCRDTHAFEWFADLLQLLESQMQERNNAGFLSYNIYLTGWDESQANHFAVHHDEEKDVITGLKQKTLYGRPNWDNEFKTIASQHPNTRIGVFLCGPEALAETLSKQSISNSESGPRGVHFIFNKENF

Row | Structure (SMILES) | z-score [1] | composite z-score [2] | z-score [3] | z-score [4] | z-score [5] | z-score [6] | z-score [7] | z-score [8] | z-score [9] | z-score [10] | z-score [11] | z-score [12] | z-score [13] | z-score [14] | z-score [15] | z-score [16] | z-score [17] | z-score [18] | z-score [19] | z-score [20]
1 | CO[C@H]1O[C@H](CO)[C@@H](OC(=O)CCc2ccccc2)[C@H](OC(=O)c2cc3ccccc3[nH]2)[C@H]1OC(=O)c1cc2ccccc2[nH]1 | 2.71 (inactive) | -0.162 | 2.39 (inactive) | 0.923 (inactive) | -2.27 (inactive) | 1.1 (inactive) | 2.17 | -0.601 (inactive) | 0.0901 (inactive) | 0.855 | 0.98 | 0.679 | 0.138 | -2.82 | -2.54 | -2.04 | 1.36 (inactive) | -0.502 | -1.1 | -2.84 (inactive)
2 | O=C(N1CCOCC1)[C@@]1(CCS(=O)(=O)c2ccccc2)N=C(c2ccc(OCCCO)cc2)O[C@H]1c1ccccc1 | 0.276 (inactive) | 0.446 | 30.2 (active) | 27.8 (active) | 0.265 (inactive) | 5.34 (inactive) | -0.679 | 0.386 (inactive) | 1.75 (inactive) | 1.97 | 0.723 | -0.614 | 0.491 | 0.201 | 0.614 | 0.271 | -0.277 (inactive) | -0.489 | -0.617 | -0.223 (inactive)
3 | Cc1ccc(S[C@]2(C(=O)NC(C)C)CC(=O)N(C(C)C)[C@@H]2c2ccc(CO)cc2I)cc1 | -0.745 (inactive) | 0.207 | 4.77 (inactive) | 0.342 (inactive) | 0.59 (inactive) | 0.397 (inactive) | 0.293 | 1.8 (inactive) | -1.53 (inactive) | -0.227 | 0.931 | -0.134 | 0.0096 | -2.39 | -1.38 | 1.09 | 0.389 (inactive) | -0.312 | -1.32 | -0.0361 (inactive)
4 | C=C(CCCC)C(=O)CC[C@H](OC(=O)c1ccccc1-c1ccccc1C(=O)O)c1ccccc1OCCO | 0.509 (inactive) | -0.0984 | 8.58 (active) | 1.56 (inactive) | 1.82 (inactive) | 0.944 (inactive) | -0.27 | 3.25 (inactive) | 0.0107 (inactive) | -1.15 | 0.305 | 1.1 | -0.669 | -3.38 | -3.85 | -0.309 | 0.954 (inactive) | -0.873 | 0.311 | -0.22 (inactive)
5 | CCOC(=O)C1=CCC(c2ccccc2)N(S(=O)(=O)c2ccc([N+](=O)[O-])cc2)C1 (stereo not given) | -0.72 (inactive) | 0.0451 | 2.62 (inactive) | 0.987 (inactive) | 1.4 (inactive) | 0.46 (inactive) | -0.412 | 0.528 (inactive) | -0.114 (inactive) | -0.023 | -0.482 | -1.19 | -1.07 | -0.259 | 0.0811 | -1.73 | -0.483 (inactive) | 0.602 | -1.37 | 0.217 (inactive)
6 | C=C(/C(=C/C[C@@H](OC(C)=O)c1ccc(CO)o1)c1cc(C(=O)OC)ccc1OC)C(C)C | 0.225 (inactive) | -0.0536 | 4.3 (inactive) | 0.758 (inactive) | 1.35 (inactive) | 0.479 (inactive) | -0.0642 | -0.169 (inactive) | -0.673 (inactive) | -0.988 | 1.62 | -0.634 | 0.377 | -0.998 | 0.0028 | -0.241 | -0.298 (inactive) | -0.544 | -1.2 | -0.0571 (inactive)
7 | CC(C)CNC(=O)[C@@]1(c2ccc([N+](=O)[O-])cc2)CC(=O)N(C2CCCCC2)[C@@H]1c1ccc(CO)cc1 | 0.706 (inactive) | 0.164 | 0.879 (inactive) | -0.189 (inactive) | 0.0352 (inactive) | -0.013 (inactive) | 0.358 | 0.382 (inactive) | 0.581 (inactive) | 0.668 | -0.0452 | 0.389 | -0.004 | -0.41 | 0.542 | 0.634 | -0.6 (inactive) | -0.426 | 0.771 | 0.436 (inactive)
8 | COCCOC(=O)N1C(=O)[C@@]2(c3cc(C#CCC(C(=O)OC)C(=O)OC)ccc31)[C@H](c1ccc(OCCO)cc1)N1[C@H](c3ccccc3)[C@H](c3ccccc3)OC(=O)[C@H]1[C@@H]2C(=O)Nc1nc2ccccc2s1 | 2.25 (inactive) | 0.129 | 4.99 (inactive) | 2.47 (inactive) | 0.924 (inactive) | 2.21 (inactive) | 0.0091 | 0.892 (inactive) | 0.647 (inactive) | 0.93 | 0.705 | 0.694 | 0.278 | -0.518 | -0.312 | -2.91 | 0.578 (inactive) | -1.01 | -1.29 | 0.108 (inactive)
